Source: PubChem (Pan Lab, Icahn School of Medicine at Mount Sinai)
RBX1-CUL1 inh – blocks human RBX1-Cullin-1 di-ubiquitin formation | 140,000 tested, 0.6% active | inhibition, % at 10 µM | P62877+Q13616 | in vitro K48 di-Ub FRET, acceptor:donor ratio, 45 min; in the data active = inhibition above about 25%
Large screens that a line does not name were inactive. The entries come from a sample that favours hits as a whole.

N=C1C(Cl)C(=O)NC(=O)N1Cc1ccccc1 (configuration not stated)	none
N#CC1C(=N)Oc2c(c(=O)oc3ccccc23)C1c1cccc(O)c1 (configuration not stated)	none
Cc1ccc2c(c1)[C@@H]1CN(C)CC[C@H]1N2C(=O)C12CC3CC(CC(C3)C1)C2	none
C=CCN1C(=O)C(C(C)=O)C(=O)NC1=S (configuration not stated)	none
N#CC1C(=N)Oc2c(c(=O)sc3ccccc23)C1c1ccccc1 (configuration not stated)	none
CCC1(c2ccccc2)C(=O)NC(=O)N(CCN2CCOCC2)C1=O (configuration not stated)	none
COc1ccc(/C=C2/C(=O)N(Cc3ccco3)C(=O)N(C(C)C)C2=O)cc1	RBX1-CUL1 inh 103
CCOc1ccc(N2C(=O)/C(=C/c3ccc(CN(CCC#N)S(C)(=O)=O)o3)C(=O)NC2=S)cc1	none
O=C1NC(=S)N(c2ccc(Br)cc2)C(=O)/C1=C/c1ccc(-c2ccccc2C(=O)O)o1	RBX1-CUL1 inh 83
COc1cc(CN2CCN(C(=O)Cc3ccccc3)CC2)cc(OC)c1OC	none
CCN(CC)c1ccc(/C=C2\C(=O)NC(=S)N(c3ccc(OC)cc3OC)C2=O)o1	none
COc1cc(C2SCC(=O)Nc3c2c(-c2ccccc2)nn3-c2ccccc2)cc(OC)c1OC (configuration not stated)	none
N=C1c2ccccc2CN1c1ccc(Cl)c(Cl)c1	none
COc1cc(C(c2c(C)[nH]n(-c3ccccc3)c2=O)c2c(C)[nH]n(-c3ccccc3)c2=O)cc(OC)c1OC	RBX1-CUL1 inh 62
CCCCC/C(=N\O)c1c(C)[nH]c2ccccc12	none
CSc1ccc2[nH]cc(CCN)c2c1	none
COc1ccc(C=C2C(=O)N(C)C(=O)N(C)C2=O)cc1	none
Cc1c(Cl)cccc1N1C(=O)/C(=C/c2ccc(-c3ccc(C(=O)O)cc3)o2)C(=O)NC1=S	RBX1-CUL1 inh 52
Cc1cccc(N2C(=O)/C(=C/c3cc(C)n(-c4ccc(C(=O)O)c(Cl)c4)c3C)C(=O)NC2=S)c1C	none
O=C1NC(=O)C(Br)(Br)C(=O)N1Cc1ccccc1	RBX1-CUL1 inh 76
N=C1c2ccccc2CN1c1ccccc1F	none
C=CCC1(C(CC(C)=O)c2ccccc2)C(=O)NC(=O)NC1=O (configuration not stated)	none
CCN(CC)c1ccc(/C=C2\C(=O)NC(=S)N(C)C2=O)o1	none
N#CC1C(=N)Oc2c(c(=O)oc3ccccc23)C1c1cccnc1 (configuration not stated)	none
CC(C)N1C(=O)/C(=C/C=C/c2ccco2)C(=O)N(Cc2ccco2)C1=O	none
